From PubChem BioAssay AID624137 (Broad Institute, 2012)
Among all 31,000 compounds or so, about 360 (1.2%) were called active. The rule behind the calls is not given here. The list comes from a sample in which actives are over-represented; it also holds similar structures and randomly drawn compounds.
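Note: a binder raises fluorescence above local background on the spot.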

These compounds were tested against DNA-binding protein inhibitor ID-4 (Homo sapiens) (UniProt P47928) (assay: PubChem AID 624137). Conditions: small molecule microarray, Flag-ID4 binding, fluorescence F/B.
DNA-binding protein inhibitor ID-4 (Homo sapiens), sequence (P47928 whole entry, looked up): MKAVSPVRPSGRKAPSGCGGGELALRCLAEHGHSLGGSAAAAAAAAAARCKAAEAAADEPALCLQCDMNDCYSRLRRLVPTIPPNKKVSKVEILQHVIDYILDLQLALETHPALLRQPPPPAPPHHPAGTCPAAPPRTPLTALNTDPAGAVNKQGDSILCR
With `C[C@@H]1CN([C@@H](C)CO)S(=O)(=O)c2ccc(C#C[C@@H](C)O)cc2O[C@@H]1CN(C)C(=O)CN(C)C` the outcome was “inactive”.
`O=C(C[C@@H]1CC[C@@H](NC(=O)C2CC2)[C@@H](CO)O1)NCc1ccccc1Cl` was tested, and the outcome was “inactive”.
With `CC(=O)N[C@@H]1C=C[C@H](CC(=O)NCC2CCCCC2)O[C@H]1CO` the outcome was “inactive”.
`C[C@@H]1CN([C@H](C)CO)C(=O)c2cc(C3=CCCC3)cnc2O[C@H]1CN(C)C` was tested, and the outcome was “inactive”.
In the case of `COc1ccc(NC(=O)N[C@@H]2C=C[C@H](CC(=O)NC3CCC3)O[C@@H]2CO)cc1`, the outcome is reported as “inactive”.
`C[C@@H]1CN([C@@H](C)CO)S(=O)(=O)c2ccc(C#CCN(C)C)cc2O[C@@H]1CN(C)CC1CC1` was tested, and the outcome was “inactive”.
In the case of `COc1ccc(NC(=O)Cc2nc(-c3cc4ccccc4oc3=O)cs2)cc1`, the outcome is reported as “inactive”.
In the case of `C[C@@H]1CN([C@H](C)CO)C(=O)c2cc(Br)cnc2O[C@@H]1CN(C)C(=O)C1CC1`, the outcome is reported as “inactive”.
For `C[C@@H]1CN([C@H](C)CO)C(=O)c2cc(-c3ccc(C#N)cc3)cnc2O[C@@H]1CN(C)CC1CC1`, the outcome was “inactive”.
`CN(C)C(=O)C[C@H]1C=C[C@@H](NC(=O)C2CCC2)[C@@H](CO)O1` was tested, and the outcome was “inactive”.
In the case of `C[C@@H]1CN([C@H](C)CO)C(=O)c2ccccc2-c2ccccc2CO[C@@H]1CN(C)S(=O)(=O)CC(F)(F)F`, the outcome is reported as “inactive”.
With `COc1ccc(CN(C)C[C@@H]2Oc3ccc(NC(=O)Nc4ccc(OC)cc4)cc3CC(=O)N([C@H](C)CO)C[C@H]2C)cc1` the outcome was “inactive”.
With `CC(C)C#Cc1cnc2c(c1)C(=O)N([C@H](C)CO)C[C@@H](C)[C@H](CN(C)Cc1ccccc1)O2` the outcome was “inactive”.
`CC(C)NC(=O)N(C)C[C@H]1Oc2ncc(C#CC3CC3)cc2C(=O)N([C@H](C)CO)C[C@@H]1C` was tested, and the outcome was “inactive”.
`C[C@H](O)C#Cc1cnc2c(c1)C(=O)N([C@H](C)CO)C[C@@H](C)[C@H](CN(C)CC1CCCCC1)O2` was tested, and the outcome was “inactive”.
With `C[C@@H]1CN([C@@H](C)CO)C(=O)Cc2cc(NC(=O)CCC(F)(F)F)ccc2O[C@@H]1CN(C)C(=O)Nc1cccc2ccccc12` the outcome was “inactive”.
With `C[C@@H]1CN([C@H](C)CO)C(=O)c2cc(-c3cccc(F)c3)cnc2O[C@@H]1CN(C)C` the outcome was “inactive”.
For `COc1ccccc1S(=O)(=O)N[C@@H]1C=C[C@H](CC(=O)N2CCOCC2)O[C@@H]1CO`, the outcome was “inactive”.
For `C[C@@H]1CN([C@@H](C)CO)C(=O)c2cc(/C=C/c3ccccc3)cnc2O[C@@H]1CN(C)C(=O)CN(C)C`, the outcome was “inactive”.
In the case of `C[C@H](CO)N1C[C@H](C)[C@@H](CN(C)Cc2cccnc2)Oc2ncc(/C=C/c3ccccc3)cc2C1=O`, the outcome is reported as “inactive”.
`O=C(C[C@@H]1C=C[C@@H](NC(=O)c2cccnc2)[C@H](CO)O1)NCCN1CCCCC1` was tested, and the outcome was “inactive”.
In the case of `CCCN(C)C[C@H]1Oc2ncc(C#CC3CCCCC3)cc2C(=O)N([C@H](C)CO)C[C@@H]1C`, the outcome is reported as “inactive”.
`Cc1noc(C)c1NC(=O)N[C@H]1CC[C@H](CC(=O)N2CCCCC2)O[C@@H]1CO` was tested, and the outcome was “inactive”.
With `C[C@H]1CN([C@@H](C)CO)S(=O)(=O)c2ccc(C3=CCCCC3)cc2O[C@@H]1CN(C)Cc1ccccc1` the outcome was “inactive”.
With `COC(=O)c1ccccc1NC(=O)CN(c1ccc2c(c1)OCCO2)S(C)(=O)=O` the outcome was “inactive”.
`C[C@@H]1CN([C@@H](C)CO)S(=O)(=O)c2ccc(C3=CCCC3)cc2O[C@@H]1CN(C)Cc1ccncc1` was tested, and the outcome was “inactive”.
In the case of `COc1cccc(-c2ccc3c(c2)O[C@H](CN(C)Cc2ccncc2)[C@H](C)CN([C@H](C)CO)S3(=O)=O)c1`, the outcome is reported as “inactive”.
For `CN(C)c1ccc2c(c1)[C@@H]1C[C@@H](CC(=O)NCc3ccccn3)O[C@H](CO)[C@@H]1O2`, the outcome was “inactive”.
With `CC(C)NC(=O)N(C)C[C@@H]1Oc2ncc(C#CC3CC3)cc2C(=O)N([C@@H](C)CO)C[C@H]1C` the outcome was “inactive”.
In the case of `O=C(c1cccc(S(=O)(=O)N2CCOCC2)c1)N(Cc1ccccc1)c1ccccn1`, the outcome is reported as “inactive”.
In the case of `CCC(=O)N(C)C[C@H]1Oc2cc(/C=C/c3ccccc3)ccc2S(=O)(=O)N([C@H](C)CO)C[C@H]1C`, the outcome is reported as “inactive”.
`O=C(C[C@@H]1C=C[C@H](NC(=O)CN2CCOCC2)[C@@H](CO)O1)NCc1cccc(F)c1` was tested, and the outcome was “inactive”.
For `C[C@@H]1CN([C@@H](C)CO)C(=O)c2cc(C#CCN(C)C)cnc2O[C@@H]1CN(C)Cc1ccccn1`, the outcome was “inactive”.
With `CCCN(C)C[C@@H]1Oc2cc(-c3ccc(C)cc3)ccc2S(=O)(=O)N([C@@H](C)CO)C[C@H]1C` the outcome was “inactive”.
`CC(=O)Nc1sccc1C(=O)NCc1ccco1` was tested, and the outcome was “inactive”.
In the case of `COc1ccccc1-c1ccc2c(c1)O[C@H](CN(C)C(=O)c1cccnc1)[C@H](C)CN([C@@H](C)CO)S2(=O)=O`, the outcome is reported as “inactive”.
With `COc1ccccc1-c1cnc2c(c1)C(=O)N([C@H](C)CO)C[C@@H](C)[C@@H](CN(C)Cc1ccncc1)O2` the outcome was “inactive”.
In the case of `COc1cc(S(=O)(=O)NCCN2CCOCC2)ccc1Br`, the outcome is reported as “inactive”.
With `C[C@@H]1CN([C@@H](C)CO)C(=O)c2cc(Br)cnc2O[C@@H]1CN(C)C(=O)C1CCCCC1` the outcome was “inactive”.
For `CC(=O)N(C)C[C@H]1Oc2ncc(-c3cccc(F)c3)cc2C(=O)N([C@@H](C)CO)C[C@H]1C`, the outcome was “inactive”.
In the case of `CCC(=O)N(C)C[C@H]1Oc2ncc(-c3ccc(C)cc3)cc2C(=O)N([C@@H](C)CO)C[C@@H]1C`, the outcome is reported as “inactive”.
With `Cc1cccc(NC(=O)CSc2nnc(-c3ccccc3)n2C2CCCCC2)c1C` the outcome was “inactive”.
With `CCCN(C)C[C@@H]1Oc2cc(C#CC3CCCCC3)ccc2S(=O)(=O)N([C@@H](C)CO)C[C@@H]1C` the outcome was “inactive”.
With `COc1ccc(CN(C)C[C@H]2Oc3ccc(NC(=O)Cc4ccccc4)cc3CC(=O)N([C@@H](C)CO)C[C@@H]2C)cc1` the outcome was “inactive”.
With `O=C(CCN1CCCCC1)N[C@@H]1C=C[C@@H](CC(=O)N2CCC(Cc3ccccc3)CC2)O[C@H]1CO` the outcome was “inactive”.
With `CC(=O)N(C)C[C@@H]1Oc2ncc(C#CCc3ccccc3)cc2C(=O)N([C@H](C)CO)C[C@H]1C` the outcome was “inactive”.
`CC(C)NC(=O)N(C)C[C@H]1Oc2cc(-c3cncnc3)ccc2S(=O)(=O)N([C@@H](C)CO)C[C@H]1C` was tested, and the outcome was “inactive”.
With `Cc1cc2oc(C(=O)Nc3sc4c(c3C(=O)NCc3ccco3)CCC4)c(C)c2cc1C` the outcome was “active”.
In the case of `C[C@@H]1CN([C@H](C)CO)S(=O)(=O)c2ccc(-c3ccccc3)cc2O[C@@H]1CN(C)CC1CC1`, the outcome is reported as “inactive”.
